# From PubChem BioAssay AID620 (Sanford-Burnham Center for Chemical Genomics, 2007)
# The campaign covered roughly 87,000 compounds. About 360 (0.41%) were called active. What follows is part of a selection rich in actives, with near analogues and random picks from the rest. A number with no mark means an inactive call. Cut-off read from the data, not from the text of the source: active = cytotoxicity above about 50%; inactive = the rest.
# Assay: HT1080 cell viability loss – fluorescence readout (AID 620);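 note: cells exposed to compound overnight then 4 h with Alamar Blue; 0% = vehicle DMSO and 100% = killing control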
# Details: at 10 µM, stronger effect = higher value
row,Compound,cytotoxicity
1,CCOC(=O)c1ccc(NC(=O)CC2C(=O)N(c3ccc(F)cc3)C(=O)N2CCC(C)C)cc1 (stereo not given),4.5%
2,O=S(=O)(C/C(=C/CO)S(=O)(=O)c1ccccc1)c1ccccc1,51.2% (active)
3,O=C(CCCN1C(=O)c2ccccc2C1=O)Nc1ccc(S(=O)(=O)N2CCOCC2)cc1,14.1%
4,COC(=O)[C@@]1(Cc2ccc(F)cc2)[C@H]2c3cc(C(=O)N4CCCC4)n(CCc4ccc(O)c(O)c4)c3C[C@H]2CN1C(=O)c1ccccc1,-15.9%
5,COc1ccc(OC)c(Nc2cc(C)nc3ccccc23)c1,20.6%
6,Cc1cc(C)n(-c2nc3c(c(=O)[nH]c(=O)n3C)n2CCc2ccccc2)n1,15.7%
7,CCC1=Nc2cc(C(=O)NCCCOC)ccc2Sc2ccccc21,68.1% (active)
8,COc1ccc(N2CC(O)=C(c3nc4ccccc4s3)C2=N)c(OC)c1,-0.1%
9,CCCn1c(=O)c2ccccc2n2c(SCC(=O)c3cc(C)n(CC4CCCO4)c3C)nnc12 (stereo not given),6.6%
10,CCN(CC)C(=O)CSc1nc2sc(C)c(C)c2c(=O)[nH]1,-6.3%
11,COC(=O)C1=C(C)N(CCc2ccccc2)C(=O)C1(NS(=O)(=O)c1ccc(NC(C)=O)cc1)C(F)(F)F (stereo not given),-19.4%
12,CSc1ccc2c(c1)N(CCC1CCCCN1C)c1ccccc1S2 (stereo not given),82.9% (active)
13,CCOc1ccccc1NC(=O)C(CC(C)C)NC(=O)C1CCC(C)CC1 (stereo not given),4.7%
14,CCOC(=O)CNc1c(-c2ccccc2)nc2ccc(Cl)cn12,24.2%
15,CCOc1ccc(-c2nc(S(=O)(=O)c3ccccc3)c(NCc3cccnc3)o2)cc1,0.3%
16,O=C(CSc1nnc(-c2cccs2)o1)c1cccs1,25.4%
17,COc1cccc(-n2c(Cc3cc(=O)[nH]c(=O)[nH]3)nnc2SCC(=O)N2CCCC2)c1,3.9%
18,O=C(CCl)Nc1cc(-c2ccccc2)nn1-c1ccccc1,54.1% (active)
19,COc1ccccc1NC(=O)N1CCC(c2nc3cc(C)c(C)cc3[nH]2)CC1,72.8% (active)
20,COc1ccc(-c2nnc3n2N=C(C)CS3)cc1,-10.3%

row,Compound,cytotoxicity
1,CC[Si](CC)(CC)c1c2c(nc3ccc(OC)cc13)-c1cccc(=O)n1C2,-6.3%
2,c1ccc(CNc2nc3ccccc3[nH]2)cc1,4.5%
3,CCC(C)OC(=O)c1[nH]c2c(c1C)C(=O)CC(c1ccc(N(C)C)cc1)C2 (stereo not given),-1.9%
4,COc1ccc(CN(Cc2cccnc2)S(=O)(=O)c2ccc(-n3cnnn3)c(C)c2)cc1OC,-6.9%
5,Cc1noc(C)c1CSc1nc2[nH]ncc2c(=O)n1-c1ccccc1,60.4% (active)
6,O=C(Cc1cn2ccsc2n1)OCc1nc2ccccc2s1,-1.1%
7,O=C(c1ccco1)N1CCCC(c2nc(-c3ccc(S(=O)(=O)NCc4ccccc4)cc3)no2)C1 (stereo not given),-1.4%
8,COc1cc(CC(=O)Oc2ccc3c(c2)OCO3)cc(OC)c1OC,2.2%
9,Cc1cccc(NC(=O)c2ccc(S(=O)(=O)N(C)C)cc2)n1,36.5%
10,O=C(O)C1CC=CCC1C(=O)N1CCc2ccccc21 (stereo not given),-3.6%
11,Cc1cc(-n2c(C)cc(C(=O)COc3ccc4ccc(=O)oc4c3)c2C)no1,7.7%
12,COc1cccc(C(=O)NCC(=O)N2CCC(C)CC2)c1,7.2%
13,CSc1nc2ccc(S(=O)(=O)N(C)C)cc2s1,-0.9%
14,COc1ccc(CCNC(=O)CSc2nnnn2-c2ccccc2OC)cc1OC,1%
15,CCOc1ccc(N(CC(=O)Nc2ccccc2C)S(=O)(=O)c2c(C)noc2C)cc1,54.9% (active)
16,Cn1c(SCC(=O)Nc2ccc3c(c2)OCO3)nnc1-c1cnccn1,13.4%
17,COc1ccc(CNC(=O)c2c(N)n(CCCN3CCOCC3)c3nc4ccccc4nc23)cc1,15.1%
18,COC(=O)c1[nH]c2c(c1C)C(=O)CC(c1cc(OC)ccc1OC)C2 (stereo not given),-2.1%
19,COc1cccc(NC(=O)c2ccccc2-c2nc(-c3ccc(Cl)cc3)no2)c1,16.9%
20,CCCCCc1ccc(-c2ccc(=O)[nH]n2)cc1,15.3%

row,Compound,cytotoxicity
1,O=C(CSCc1c(Cl)cccc1Cl)NCc1ccco1,6.4%
2,CCC(=O)Nc1ccc(OC)cc1OC,-3.2%
3,O=C(Nc1cc(C(F)(F)F)ccc1N1CCOCC1)c1c(F)c(F)c(F)c(F)c1F,1.3%
4,CC(=O)OC(C(=O)NC1CCCCC1)c1ccc(C#N)cc1 (stereo not given),-3.2%
5,CC[C@]1(O)CC2CN(CCc3c([nH]c4ccccc34)[C@@](C(=O)OC)(c3cc4c(cc3OC)N(C=O)[C@H]3[C@@](O)(C(=O)OC)[C@H](OC(C)=O)[C@]5(CC)C=CCN6CC[C@]43[C@@H]65)C2)C1 (stereo not given in full),65.8% (active)
6,CCOC(=O)N1CCN(C(=O)c2ccccc2Oc2ccccc2)CC1,3.5%
7,N#CC(c1ccccc1)c1ccc2c(C(F)(F)F)cc(C(F)(F)F)nc2n1 (stereo not given),-4.8%
8,CCCCNC(=O)c1ccc2c(c1)N(CC)C(=O)c1ccccc1S2(=O)=O,-4.4%
9,COc1ccccc1NC1=NC(c2ccc(Cl)cc2)N=C(N)N1 (stereo not given),60.5% (active)
10,CCOC(=O)CS(=O)(=O)c1ccccc1,-4.5%
11,Cc1ccsc1C1NC(=O)c2c(sc3c2CCN(C)C3)N1 (stereo not given),9.6%
12,O=C(c1ccc2c3c(cccc13)CC2)N1CCOCC1,-18.7%
13,CCOC(=O)c1[nH]c2c(c1C)C(=O)CC(c1ccc(F)cc1)C2 (stereo not given),70.2% (active)
14,CCOc1cc(-c2noc(-c3ccncc3)n2)cc(Br)c1OC,-6.4%
15,COc1ccc(-c2cn3cc(Cl)ccc3n2)cc1OC,98.8% (active)
16,CCN(CC)S(=O)(=O)c1cccc(C(=O)Nc2ccc(Cl)cn2)c1,-7.6%
17,CC(=O)N1CCN(Cc2ccc(Br)s2)CC1,-4.4%
18,CCn1c(SCC(=O)Nc2ccc3c(c2)OCO3)nnc1-c1cnccn1,102% (active)
19,O=C1C=C(N(CCO)CCO)C2(CCCCC2)O1,-7.3%
20,COc1cc(OC)cc(C(=O)Nc2nc3ccccc3[nH]2)c1,-1.1%
